KCNH2 WT inh – inhibitors of human wildtype KCNH2 potassium channel | AID 720551 | activity change, % at 1.84 µM | U2OS, BacMam KCNH2, thallium flux FluxOr; active compounds read low | 340,000 tested, 0.37% active | Q12809;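 active means maximum activity change below -70%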; further: on the % scale 0 is the no-effect control and ±100 the full control effect
Target sequence (Q12809 whole entry, looked up): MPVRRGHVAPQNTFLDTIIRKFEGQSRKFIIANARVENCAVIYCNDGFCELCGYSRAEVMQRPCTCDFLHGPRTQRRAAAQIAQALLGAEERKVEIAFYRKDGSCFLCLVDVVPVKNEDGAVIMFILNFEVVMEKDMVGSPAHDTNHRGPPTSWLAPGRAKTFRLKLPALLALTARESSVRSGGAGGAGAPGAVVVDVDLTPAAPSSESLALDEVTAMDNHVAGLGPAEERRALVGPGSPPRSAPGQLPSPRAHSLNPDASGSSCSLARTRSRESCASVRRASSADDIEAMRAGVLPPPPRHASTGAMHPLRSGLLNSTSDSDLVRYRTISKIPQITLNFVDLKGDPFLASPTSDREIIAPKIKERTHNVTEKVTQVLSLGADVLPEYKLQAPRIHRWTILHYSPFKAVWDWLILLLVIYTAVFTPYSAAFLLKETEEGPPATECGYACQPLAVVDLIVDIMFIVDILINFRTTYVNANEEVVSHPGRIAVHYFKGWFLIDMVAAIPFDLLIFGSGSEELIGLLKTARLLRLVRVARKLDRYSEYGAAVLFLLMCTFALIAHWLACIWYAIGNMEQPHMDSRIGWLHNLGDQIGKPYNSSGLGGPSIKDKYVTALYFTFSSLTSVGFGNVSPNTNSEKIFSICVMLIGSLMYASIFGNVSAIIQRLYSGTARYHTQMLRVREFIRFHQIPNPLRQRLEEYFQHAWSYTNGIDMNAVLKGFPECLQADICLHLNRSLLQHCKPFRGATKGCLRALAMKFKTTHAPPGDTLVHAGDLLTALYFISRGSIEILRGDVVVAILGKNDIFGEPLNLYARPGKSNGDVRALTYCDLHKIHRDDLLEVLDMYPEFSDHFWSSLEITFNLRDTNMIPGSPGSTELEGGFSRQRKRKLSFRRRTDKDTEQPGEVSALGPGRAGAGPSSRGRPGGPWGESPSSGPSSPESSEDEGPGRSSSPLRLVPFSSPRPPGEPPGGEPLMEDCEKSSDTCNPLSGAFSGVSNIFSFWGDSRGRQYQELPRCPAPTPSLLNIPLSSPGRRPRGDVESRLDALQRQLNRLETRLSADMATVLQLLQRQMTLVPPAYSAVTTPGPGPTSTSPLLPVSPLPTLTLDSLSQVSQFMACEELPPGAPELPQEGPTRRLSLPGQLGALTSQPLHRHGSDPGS
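U2OS cells transduced with wild-type KCNH2 virus are loaded with FluxOr dye for 45 min, and thallium flux is measured in kinetic reads before and after stimulation buffer. Rate constants are normalized to DMSO controls.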
Glioma ERSR ind – ER stress response induction in glioma; Potency, µM, without a hit: at the top dose activation, most hits filed as activators; U87-MG GRP78 promoter luciferase reporter, 16 h; 420,000 tested, 0.02% active; active means well fitted activation curve with a large enough effect; further: potency means the concentration at half of the fitted maximal effect; series mostly up to about 76 µM; % of control where 0% means no effect; nearly all actives have a fitted effect of over 35% in size
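ERSR induction read as luciferase luminescence (Bright-Glo, 10 min at room temperature) in stably transfected human U87-MG glioma cells exposed to compounds for 16 h, using GRP78 as sensor.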
gsp antagonist – antagonists of gsp mutant (McCune-Albright syndrome); 340,000 tested, 0.4% active; gsp-mutant cells, cAMP HTRF, 30 min; Potency, µM (top dose mostly 76.9 µM), inactives show at the top dose activity change, negative = inhibition, most hits filed as inhibitors; calls by dose curve; cell line not stated here;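 further: intracellular cAMP measured with PDE inhibitor Ro 20-1724 present during compound exposure; potency means the concentration at half of the fitted maximal effect; on the % scale 0 is the no-effect control and ±100 the full control effect; nearly all actives have a fitted effect of over 65% in size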
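Cells, 2000/well, grown 16–24 h in DMEM 10% FBS with 0.5 mg/ml G418, then compounds plus […] (300 uM addition stock), 30 min at 37C. cAMP read by HTRF (cAMP-d2 and anti-cAMP antibody-K in lysis buffer) after 30 min RT.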
KCNH2 3.1 inh – KCNH2 3.1 (human) potassium channel inhibition; U2OS KCNH2 3.1, thallium flux FluxOr; active compounds read low; activity change, % (tested at about 1.8 µM); 340,000 tested, 0.95% active; AID 720553;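 active means maximum activity change below -70%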;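 further: thallium influx rate constant from kinetic fluorescence after stimulation buffer; on the % scale 0 is the no-effect control and ±100 the full control effect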
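Thallium flux via FluxOr fluorescence (Red40 quencher, 45 min loading) in U2OS cells virally expressing the KCNH2 3.1 isoform (1.77 x 10^8 /mL virus, overnight at 37 C). Rate constants from 2-min kinetic reads post-stimulation, normalised to positive and negative controls.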
pAkt inh – blocks phosphorylation of Akt. activity change, % for hits at 50 µM. AID 651550. Neuro2A IGF-stimulated pAkt S473 HTRF, 20 min; active compounds read low. 360,000 tested, 0.32% active; in the data active means activity change below about -80%; further: on the % scale 0 is the no-effect control and ±100 the full control effect
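Neuro2A cells (4,500/well, DMEM with 0.5% FBS) were treated with compound at a single 50 µM final concentration, stimulated with 6 nM IGF for 20 min at 37 °C, and lysed. Phospho-Akt Ser473 was read by HTRF as 665/615 ratio ×10^4.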
gsp agonist – agonists of gsp mutant (McCune-Albright syndrome) | gsp mutant cells, cAMP HTRF, 30 min | Potency, µM (highest dose often 76.9 µM), without a hit: at the highest dose activation (cAMP increase), usual class: activators | 340,000 tested, 0.13% active | AID 624287; active means well fitted activation curve with a large enough effect; cell line not stated here;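 further: phosphodiesterase inhibitor Ro 20-1724 added with compounds to block cAMP breakdown; potency means the concentration at half of the fitted maximal effect; nearly all actives have a fitted effect of over 60% in size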
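Cells stably selected in G418 were plated at 2000/well, grown 16-24 hr, then given compounds in DMSO with the PDE inhibitor […] (300 uM solution added) for 30 min at 37C; cAMP was read by HTRF.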
The depositor's hits bear a star; i = inactive; ? = inconclusive; · = no result shown; [ ] = dose if it differs, or a comment. Hits are enriched below; roughly 1.6% of the tested compounds scored in any of these assays.

SMILES	KCNH2 WT inh	Glioma ERSR ind	gsp antagonist	KCNH2 3.1 inh	pAkt inh	gsp agonist
CSc1ccc(/C=N/NC(=O)C[n+]2ccccc2)cc1	-12	2%	4%	-14	i	20µM*
CC(=O)Nc1ccccc1-c1nc(CNC(=O)c2cc(C)ccc2C)c(C)o1	·	2%	·	·	·	·
CC(=O)Oc1ccc(/C=N\NC(=O)c2cc3c(ccc4ccccc43)o2)cc1	5	-1%	11µM*	-11	i	28%
Cc1ccccc1-n1cc(CNC(=O)CN2Cc3ccccc3OC(C)C2)cn1 (stereo not given)	·	-6%	·	·	·	·
CC1(C)C2CCC1(CS(=O)(=O)N1CCC(C(N)=O)CC1)C(=O)C2 (stereo not given)	-4	-4%	8%	8	i	-6%
CCCCn1c(=O)[nH]c2c(oc3ccccc32)c1=O	-8	1%	12%	0	i	0%
O=C(CN(c1ccc(Br)cc1)S(=O)(=O)c1ccc(Cl)c([N+](=O)[O-])c1)NCCc1ccccc1	28	-1%	-14%	-8	i	14%[15.4 µM]
COc1ccccc1N1CCN(C(=O)c2cccc(S(=O)(=O)N3c4ccccc4CC3C)c2)CC1 (stereo not given)	-1	-2%	32µM*	-8	i	11%
CCCSC1=C(C#N)C(c2ccccc2C)CC(=O)N1 (stereo not given)	3	-6%	-9%	0	i	?
CCOc1ccccc1OCC(=O)OCC(=O)c1c(N)n(CC(C)C)c(=O)n(C)c1=O	-5	-3%	35µM*	0	i	-2%
CCN(CC(=O)Nc1ccc(OC(F)F)cc1)C1CCCCC1	-8	0%	16%	-92*	i	-11%
CN(C(=S)NC(=O)c1ccc(F)cc1)C1CCCCC1	-3	7%	7%	-1	i	-1%
O=[N+]([O-])c1ccc(NN=Cc2cccc(O)c2)nc1	-3	2%	-10%	2	i	2%
Cc1csc(SCC(=O)c2c(N)n(CC(C)C)c(=O)n(C)c2=O)n1	-325*	3%	?	-9	i	20%
Oc1cc(-c2nc3ccccc3s2)cc2c1OCCN(Cc1cccn1-c1nccs1)C2	·	3%	·	·	·	·
CSCC[C@H](NC(=O)c1ccc(NC[C@@H](N)CS)cc1-c1ccccc1)C(=O)O	·	2%	·	·	·	·
O=C(CSc1nnc(-c2cccs2)n1-c1ccccc1)Nc1ccccc1	-115*	-4%	17%	-89*	-92%*	?
O=C(/C=C/c1ccc(Cl)cc1)Nc1ccc(N2CCCCC2)cc1	8	0%	11%	26	·	17%
Cc1cccc(C(=O)NCCN2CCCC2)c1	6	-1%	5%	-7	i	-44%
CCOc1ccc2c(c1)/C(=N/N1C(=O)c3ccccc3C1=O)C(=O)N2	5	-1%	-9%	7	i	-24%[15.4 µM]
Cc1nc2ccc(F)cc2cc1C(=O)NCc1ccco1	-1	0%	5%	5	i	-4%
Cc1nn(-c2cccc(Cl)c2)c2c1C(c1ccncc1)C(C#N)=C(N)O2 (stereo not given)	-2	-1%	40µM*	-3	i	-1%
CSc1nnc(CSCc2ccc(Cl)cc2Cl)n1-c1ccccc1	-5	-1%	-21%	-84*	i	-7%
COc1ccc(-c2nc(Cn3c(SCc4ccccc4F)nc4ccncc43)c(C)o2)cc1OC	·	-1%	·	·	·	·
CCCCCCCCOC(=O)c1c(CSC(=N)N)n(C)c2cc(Br)c(OC(C)=O)cc12	-95*	-14%	-8%	-102*	i	-1%
CCn1c(SCC(=O)Nc2nc3ccccc3s2)nnc1-c1ccc(Br)cc1	3	-4%	18%	-14	-89%*	13%

Screening data: PubChem BioAssay, National Center for Advancing Translational Sciences (NCATS)
